Among the data in PubChem BioAssay (EPA / NIEHS) are outcome and AC50 values, retold here.

Read-out in assay [1]: sulfotransferase 2A1 (SULT2A1), SULT2A1 (gene 6822)
Nature of the assay: LTEA_HepaRG_SULT2A1: Life Technologies and Expression Analysis (LTEA) Assay for sulfotransferase 2A1 (SULT2A1) using HepaRG (AID 2283531; active = hit-call score of the fitted dose curve at least 0.9, where 1 is the maximum; inactive = score below 0.9). As to conditions: mRNA level, 48 h; actives raise or lower the signal. The method in brief: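 Gene-expression endpoint in a human liver cell line: SULT2A1 mRNA change after 48 h chemical treatment, curves fitted in both directions relative to 0.5% DMSO vehicle. Concentrations spanned eight half-log steps from 100 uM.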

Read-out in assay [2]: Transforming Growth Factor (TGFA), TGFA (gene 7039)
Nature of the assay: LTEA_HepaRG_TGFA: Life Technologies and Expression Analysis (LTEA) Assay for Transforming Growth Factor (TGFA) using HepaRG (AID 2283532; active = hit-call score of the fitted dose curve at least 0.9, where 1 is the maximum; inactive = score below 0.9). As to conditions: mRNA level, 48 h; actives raise or lower the signal. The method in brief:
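HepaRG (human liver line), 48 h exposure, 8 conc. half-log down from 100 uM, 0.5% DMSO vehicle, duplicates; serum-free induction medium. TGFA mRNA by TaqMan qRT-PCR, ACTB/GAPDH/POLR2A normalization; gain/loss fit vs DMSO.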

Read-out in assay [3]: TIMP1, TIMP1 (gene 7076)
In words: LTEA_HepaRG_TIMP1: Life Technologies and Expression Analysis (LTEA) Assay for TIMP1 using HepaRG (AID 2283534; active = hit-call score of the fitted dose curve at least 0.9, where 1 is the maximum; inactive = score below 0.9;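 as to outcome: TaqMan qRT-PCR signal normalized to ACTB GAPDH and POLR2A housekeeping genes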). Particulars: mRNA level, 48 h; actives raise or lower the signal. The essentials:
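TIMP1 induction or repression in HepaRG cells after 48 h chemical exposure (eight concentrations, highest 100 uM), assessed by normalized qRT-PCR with bidirectional fitting to DMSO controls.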

Read-out in assay [4]: Tumor necrosis factor receptor 1 (TNFRSF1A), TNFRSF1A (gene 7132)
Nature of the assay: LTEA_HepaRG_TNFRSF1A: Life Technologies and Expression Analysis (LTEA) Assay for Tumor necrosis factor receptor 1 (TNFRSF1A) using HepaRG (AID 2283535; active = hit-call score of the fitted dose curve at least 0.9, where 1 is the maximum; inactive = score below 0.9). As to conditions: mRNA level, 48 h; actives raise or lower the signal. The essentials:
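Assay uses 48 h chemical treatment of differentiated HepaRG monolayers, tested in duplicate at eight concentrations from 100 uM downward in 0.5% DMSO. mRNA is normalized to ACTB, GAPDH and POLR2A, with induction or suppression fitted relative to vehicle.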

Read-out in assay [5]: Thyroid Hormone Responsive (THRSP), THRSP (gene 7069)
Nature of the assay: LTEA_HepaRG_THRSP: Life Technologies and Expression Analysis (LTEA) Assay for Thyroid Hormone Responsive (THRSP) using HepaRG (AID 2283536; active = hit-call score of the fitted dose curve at least 0.9, where 1 is the maximum; inactive = score below 0.9). Particulars: mRNA level, 48 h; actives raise or lower the signal. The essentials: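 mRNA induction or loss relative to 0.5% DMSO vehicle was fitted bidirectionally across an eight-point curve whose highest exposure was 100 uM. Human HepaRG liver cells received chemicals in duplicate over 48 h before RNA extraction.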

Read-out in assay [6]: Cellular tumor antigen p53 (Homo sapiens) (UniProt P04637)
Nature of the assay: LTEA_HepaRG_TP53: Life Technologies and Expression Analysis (LTEA) Assay for Tumor Protein P53 (TP53) using HepaRG (AID 2283537; active = hit-call score of the fitted dose curve at least 0.9, where 1 is the maximum; inactive = score below 0.9). As to conditions: mRNA level, 48 h; actives raise or lower the signal. The essentials: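 Read-out is TP53 transcript level by microfluidic qRT-PCR, normalised to three housekeeping genes and fitted bidirectionally against DMSO. Human HepaRG cells received compounds for 48 h, highest concentration 100 uM.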

Read-out in assay [7]: UDP glucuronosyltransferase (UGT1A1), UGT1A1 (gene 54658)
In words: LTEA_HepaRG_UGT1A1: Life Technologies and Expression Analysis (LTEA) Assay for UDP glucuronosyltransferase (UGT1A1) using HepaRG (AID 2283538; active = hit-call score of the fitted dose curve at least 0.9, where 1 is the maximum; inactive = score below 0.9). As to conditions: mRNA level, 48 h; actives raise or lower the signal. The method in brief: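 Readout is UGT1A1 transcript level by qRT-PCR, normalized to three housekeeping genes, after 48 h chemical treatment of HepaRG cells. Concentrations ran from 100 uM down in half-log steps with 0.5% DMSO, and gain or loss relative to DMSO was fitted.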

Read-out in assay [8]: UDP glucuronosyltransferase (UGT1A6), UGT1A6 (gene 54578)
Nature of the assay: LTEA_HepaRG_UGT1A6: Life Technologies and Expression Analysis (LTEA) Assay for UDP glucuronosyltransferase (UGT1A6) using HepaRG (AID 2283539; active = hit-call score of the fitted dose curve at least 0.9, where 1 is the maximum; inactive = score below 0.9). As to conditions: mRNA level, 48 h; actives raise or lower the signal. The method in brief: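 Measures mRNA change in HepaRG hepatic cells exposed 48 h to chemicals (eight-point, maximum 100 uM, 0.5% DMSO vehicle) in serum-free induction medium. Expression normalized to endogenous controls; DMSO served as negative control and baseline.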

Read-out in assay [9]: X-box binding protein 1 (XBP1), XBP1 (gene 7494)
Nature of the assay: LTEA_HepaRG_XBP1: Life Technologies and Expression Analysis (LTEA) Assay for X-box binding protein 1 (XBP1) using HepaRG (AID 2283540; active = hit-call score of the fitted dose curve at least 0.9, where 1 is the maximum; inactive = score below 0.9). As to conditions: mRNA level, 48 h; actives raise or lower the signal. The method in brief:
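Eight concentrations (half-log, highest 100 uM, 0.5% DMSO) tested in duplicate on HepaRG cells over 48 h in serum-free induction medium; qRT-PCR of XBP1 normalised to ACTB, GAPDH, POLR2A.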

Assay [10] in a line: LTEA_HepaRG_LDH_cytotoxicity: Cytotoxicity Assessment in the Life Technologies and Expression Analysis (LTEA) Assay (AID 2283563).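 As to AC50: LDH activity released into spent culture medium as a marker of cell death.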 The essentials: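 Spent-medium LDH after 48 h chemical exposure of HepaRG cells in serum-free induction medium; eight concentrations, half-log dilutions from 100 uM, duplicate wells, fitted upward relative to 0.5% DMSO.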
Assay [11] can be described thus: ATG_XTT_Cytotoxicity: Cytotoxicity Assessment in the Attagene TRANS-FACTORIAL HepG2 Assay (AID 2283584). The essentials:
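24 h chemical exposure of reporter-transfected HepG2; XTT signal loss vs DMSO indicates cytotoxicity.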

Assay [12] addresses Cellular tumor antigen p53 (Homo sapiens) (UniProt P04637). In words: TOX21_p53_BLA_p2_ratio: Tox21 HCT-116 p53 Agonism Beta-lactamase Assay, Ratio, Phase 2 (AID 2283592). The essentials: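 Human colon HCT116 cells with an inducible p53 beta-lactamase reporter are exposed to test chemicals for 16 h at 37C. Reporter induction is read as the 460/530 nm emission ratio after CCF4-AM loading, normalized to DMSO.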

Assay [13] is described as follows: TOX21_p53_BLA_p3_viability: Viability Assessment in the Tox21 HCT-116 p53 Agonism Beta-lactamase Assay, Phase 3 (AID 2283593).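 Also: cells exposed to compound for 16 h before reading.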 The method in brief: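 Cellular ATP was quantified by CellTiter-Glo luminescence, read after 30 min at room temperature. Beforehand, HCT116 cells (4000/well) received compound 5 h post-seeding, 217-fold diluted from DMSO, then incubated 16 h at 37C.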

The target of assay [14] is Cellular tumor antigen p53 (Homo sapiens) (UniProt P04637). In words: TOX21_p53_BLA_p3_ratio: Tox21 HCT-116 p53 Agonism Beta-lactamase Assay, Ratio, Phase 3 (AID 2283596). The method in brief: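 HCT116 p53-bla cells (4000/well) given compound in DMSO (217-fold dilution) after 5 h, incubated 16 h at 37C. CCF4-AM substrate 2 h at room temperature; 460/530 nm emission ratio, gain fitted against DMSO.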
Chain of Cellular tumor antigen p53 (Homo sapiens) (P04637 whole entry, looked up): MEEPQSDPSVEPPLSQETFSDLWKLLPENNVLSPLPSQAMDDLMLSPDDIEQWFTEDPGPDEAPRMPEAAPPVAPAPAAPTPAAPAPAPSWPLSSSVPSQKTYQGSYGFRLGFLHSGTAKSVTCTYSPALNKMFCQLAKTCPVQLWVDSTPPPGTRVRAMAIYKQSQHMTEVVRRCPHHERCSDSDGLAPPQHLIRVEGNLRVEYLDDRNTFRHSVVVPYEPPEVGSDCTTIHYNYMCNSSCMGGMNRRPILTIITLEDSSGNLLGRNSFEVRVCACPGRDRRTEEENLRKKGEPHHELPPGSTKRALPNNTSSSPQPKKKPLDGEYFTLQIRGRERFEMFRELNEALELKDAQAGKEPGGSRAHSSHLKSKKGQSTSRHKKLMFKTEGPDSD

The nature of assay [15]: TOX21_p53_BLA_p4_viability: Viability Assessment in the Tox21 HCT-116 p53 Agonism Beta-lactamase Assay, Phase 4 (AID 2283597).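 Also: hits lower the luminescence signal meaning cytotoxicity.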 The essentials: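 Luminescent ATP readout (CellTiter-Glo, 30 min, room temperature) in the same wells as the p53 bla ratio. HCT116 cells were treated for 16 h at 37C with DMSO-dissolved compounds.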
Assay [16] deals with Cellular tumor antigen p53 (Homo sapiens) (UniProt P04637). In words: TOX21_p53_BLA_p5_ratio: Tox21 HCT-116 p53 Agonism Beta-lactamase Assay, Ratio, Phase 5 (AID 2283599). The essentials: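 Beta-lactamase reporter ratio (blue 460 nm over green 530 nm, 405 nm excitation) after 2 h CCF4-AM loading, in HCT-116 cells exposed 16 h at 37 C to compounds pinned at 217-fold dilution. Increases relative to DMSO baseline scored.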

Assay [17] shares this target. Nature of the assay: TOX21_p53_BLA_p4_ratio: Tox21 HCT-116 p53 Agonism Beta-lactamase Assay, Ratio, Phase 4 (AID 2283601). The essentials: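 Signal is the blue/green (460nm/530nm) ratio of cleaved versus uncleaved CCF4-AM substrate, read after 2 h substrate loading. Cells were HCT116 carrying the p53-responsive beta-lactamase reporter, dosed 16 h at 37C, 5% CO2; CellTiter-Glo measured in parallel.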

Read-out in assay [18]: Transforming Growth Factor (TGFB1), TGFB1 (gene 7040)
Nature of the assay: LTEA_HepaRG_TGFB1: Life Technologies and Expression Analysis (LTEA) Assay for Transforming Growth Factor (TGFB1) Transporter using HepaRG (AID 2283533; active = hit-call score of the fitted dose curve at least 0.9, where 1 is the maximum; inactive = score below 0.9). As to conditions: mRNA level, 48 h; actives raise or lower the signal. The method in brief: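 Eight-point concentration-response (max 100 uM, half-log) in HepaRG under serum-free induction conditions, 48 h. TGFB1 mRNA by qRT-PCR, housekeeping-normalized.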

The nature of assay [19]: TOX21_p53_BLA_p2_viability: Viability Assessment in the Tox21 HCT-116 p53 Agonism Beta-lactamase Assay, Phase 2 (AID 2283591).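 Also: compound exposure lasted 16 h at 37 °C; actives lower the ATP signal meaning cytotoxicity.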 The method in brief: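 Cytotoxicity readout: CellTiter-Glo ATP luminescence, 30 min at room temperature, after the beta-lactamase read. Cells were HCT116 exposed 16 h at 37C to compounds pin-transferred at 217-fold dilution from DMSO stocks.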
A short description of assay [20]: TOX21_p53_BLA_p5_viability: Viability Assessment in the Tox21 HCT-116 p53 Agonism Beta-lactamase Assay, Phase 5 (AID 2283600). The essentials:
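Seeded cells (4000/well) settle 5 h before compound addition. Plates then incubate 16 h at 37C, receive FRET substrate for 2 h, and finally CellTiter-Glo, with luminescence measured after a 30 min room-temperature incubation.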

Several values for one entry are separate records, joined by “and”; a condition that tells them apart may be missing. Equal values may be shown once. Inconclusive results are not listed. More than one record can exist for a structure, and the calls need not agree. Activity calls are given as the source filed them. The calls were made as follows, unless noted: active = hit-call score of the fitted dose curve at least 0.9, where 1 is the maximum; inconclusive = response in the unintended direction; inactive = score below 0.9.

As to `COC(=O)Nc1nc2ccccc2[nH]1`, the outcome in assay [1], in assay [2], in [3], in assay [4], in assay [5] and in [6] was inactive. Moreover, the outcome in assay [8], in [9], in assay [10], in assay [11], in [13] and in assay [15] was inactive. Further, the AC50 in [7] was 31.4 µM (active); in assay [12], 10.1 µM (active) and 7.91 µM (active); in assay [14], 12.9 µM (active) and 8.81 µM (active); in assay [16], 15 µM (active) and 15.4 µM (active); in [17], 9.43 µM (active) and 7.88 µM (active).
Consider `Cc1cc(N=Nc2ccccc2C)ccc1N`, for which the half-maximal activity concentration (AC50) is 12.8 µM (active) in assay [1]; 12.6 µM (active) in [2]; 2.72 µM (active) in assay [18]; 1.41 µM (active) in [5]; 1.97 µM (active) in assay [6]; 85.9 µM (active) in [7]. The AC50 in [9] was 4 µM (active); in assay [10] it was 5.21 µM (active); in assay [19], 81 µM (active); in assay [12], 73.1 µM (active); in [15] it was 46.1 µM (active); in [16], 73.3 µM (active) and 76.2 µM (active). Further, the outcome in assay [3], in assay [4], in assay [11], in assay [19], in assay [12] and in assay [13] was inactive. The outcome in [14], in assay [15] and in [20] was inactive.
For the compound `O=C(N[C@H](c1ccccc1)[C@@H]1CN2CCC1CC2)c1c(Cl)ccc(C(F)(F)F)c1Cl`, the AC50 is 73.2 µM (active) in assay [1]; 46.2 µM (active) in [2]; 46.2 µM (active) in [18]; 64.9 µM (active) in assay [3]; 73.9 µM (active) in [4]; 63.8 µM (active) in [7]. In addition, the concentration at half-maximal activity (AC50) in [8] is 68.2 µM (active); in [9], 73.9 µM (active); in [10] it was 51.9 µM (active); in assay [17] it was 127 µM (active). The compound was called inactive in assay [5], in assay [6], in assay [19], in [12], in [16] and in assay [20].
